We go through four molecules from PubChem BioAssay (EPA / NIEHS).

Read-out in assay [1]: Cytochrome P450 (CYP1A1), CYP1A1 (gene 1543)
Kind of assay: LTEA_HepaRG_CYP1A1: Life Technologies and Expression Analysis (LTEA) Assay for Cytochrome P450 (CYP1A1) using HepaRG (AID 2283454). Particulars: mRNA level, 48 h; actives raise or lower the signal. The method in brief: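 Differentiated human HepaRG cells, after 48 h plating, exposed in duplicate for 48 h in serum-free induction medium to 8 half-log concentrations up to 100 uM in 0.5% DMSO. CYP1A1 mRNA by qRT-PCR, normalized to ACTB/GAPDH/POLR2A; bidirectional fit versus DMSO.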

Read-out in assay [2]: CFLAR gene, CFLAR (gene 8837)
Description: LTEA_HepaRG_CFLAR: Life Technologies and Expression Analysis (LTEA) Assay for CFLAR gene using HepaRG (AID 2283455). Particulars: mRNA level, 48 h; actives raise or lower the signal. The gist of the method: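 HepaRG, 48 h exposure, 8-pt conc-response (100 uM top, half-log), 0.5% DMSO vehicle, duplicates. CFLAR expression by qRT-PCR; ACTB/GAPDH/POLR2A normalization; gain or loss fit vs DMSO baseline.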

Read-out in assay [3]: Forkhead box O1 (FOXO1), FOXO1 (gene 2308)
Description: LTEA_HepaRG_FOXO1: Life Technologies and Expression Analysis (LTEA) Assay for Forkhead box O1 (FOXO1) using HepaRG (AID 2283456). Particulars: mRNA level, 48 h; actives raise or lower the signal. The method in brief: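 Readout is FOXO1 transcript level by multiplexed qRT-PCR against three housekeeping genes, curve-fitted in both directions relative to 0.5% DMSO vehicle. Human HepaRG cultures received chemicals for 48 h, up to 100 uM in half-log steps.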

Assay [4] is described as follows: CEETOX_H295R_TESTO: CeeTox H295R High-throughput Steroidogenesis Assay for Testosterone (TESTO) (AID 2283457). The following applies: actives raise or lower the signal. The method in brief:
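H295R adrenal cells, passage ≤10, exposed to chemicals for 48 h. Testosterone in medium measured by MTBE extraction and HPLC-MS/MS against a 7-point standard curve. Bidirectional fit versus DMSO; MTT viability checked in the same wells.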

Read-out in assay [5]: growth arrest and DNA damage 45 (GADD45A), GADD45A (gene 1647)
Kind of assay: LTEA_HepaRG_GADD45A: Life Technologies and Expression Analysis (LTEA) Assay for growth arrest and DNA damage 45 (GADD45A) using HepaRG (AID 2283458). The following applies: mRNA level, 48 h; actives raise or lower the signal. The gist of the method:
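Cells plated and cultured 48 h, switched to serum-free induction medium, then dosed for 48 h (100 uM top, half-log dilutions, 0.5% DMSO). RNA was isolated and transcript measured by Fluidigm qRT-PCR.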

Read-out in assay [6]: Forkhead box O3 (FOXO3), FOXO3 (gene 2309)
Kind of assay: LTEA_HepaRG_FOXO3: Life Technologies and Expression Analysis (LTEA) Assay for Forkhead box O3 (FOXO3) using HepaRG (AID 2283459). The following applies: mRNA level, 48 h; actives raise or lower the signal. The method in brief:
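HepaRG, 48 h post-dose; 8 conc., half-log from 100 uM, 0.5% DMSO, duplicates; serum-free induction medium. Readout: FOXO3 mRNA, TaqMan qRT-PCR, housekeeping-normalized. Bidirectional curve fit vs DMSO baseline.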

Read-out in assay [7]: ABC Transporter (ABCC3), ABCC3 (gene 8714)
Description: LTEA_HepaRG_ABCC3: Life Technologies and Expression Analysis (LTEA) Assay for ABC Transporter (ABCC3) using HepaRG (AID 2283462). Particulars: mRNA level, 48 h; actives raise or lower the signal. The method in brief: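 Differentiated human HepaRG cells exposed 48 h in serum-free induction medium, 0.5% DMSO vehicle, 8-point half-log series to 100 uM in duplicate. ABCC3 mRNA by qRT-PCR, normalised to ACTB, GAPDH, POLR2A; bidirectional fit vs DMSO.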

Read-out in assay [8]: ABC Transporter (ABCB11), ABCB11 (gene 8647)
Kind of assay: LTEA_HepaRG_ABCB11: Life Technologies and Expression Analysis (LTEA) Assay for ABC Transporter (ABCB11) using HepaRG (AID 2283463). The following applies: mRNA level, 48 h; actives raise or lower the signal. The gist of the method:
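ABCB11 transcript levels are read by Fluidigm TaqMan qRT-PCR after 48 h chemical treatment of human HepaRG cells. Concentrations span 100 uM downward in half-log steps with 0.5% DMSO; gain or loss is fitted against DMSO controls.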

Read-out in assay [9]: ABC Transporter (ABCC2), ABCC2 (gene 1244)
Description: LTEA_HepaRG_ABCC2: Life Technologies and Expression Analysis (LTEA) Assay for ABC Transporter (ABCC2) using HepaRG (AID 2283464). The following applies: mRNA level, 48 h; actives raise or lower the signal. The method in brief:
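Differentiated HepaRG cells in serum-free induction medium exposed 48 h to eight half-log concentrations up to 100 uM, 0.5% DMSO, in duplicate. ABCC2 mRNA measured by qRT-PCR (TaqMan, Fluidigm), normalized to ACTB, GAPDH and POLR2A. Fitted in both directions against DMSO.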

Read-out in assay [10]: Broad substrate specificity ATP-binding cassette transporter ABCG2 (Homo sapiens) (UniProt Q9UNQ0)
Description: LTEA_HepaRG_ABCG2: Life Technologies and Expression Analysis (LTEA) Assay for ABC Transporter (ABCG2) using HepaRG (AID 2283465). Particulars: mRNA level, 48 h; actives raise or lower the signal. The gist of the method: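 Read-out is ABCG2 mRNA induction or loss quantified by qRT-PCR after 48 h chemical treatment of human HepaRG cells, normalized to three housekeeping genes. Concentrations reached 100 uM top in half-log steps; fitting was bidirectional against 0.5% DMSO.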

Read-out in assay [11]: ATP-citrate lyase (ACLY), ACLY (gene 47)
Kind of assay: LTEA_HepaRG_ACLY: Life Technologies and Expression Analysis (LTEA) Assay for ATP-citrate lyase (ACLY) using HepaRG (AID 2283466). Particulars: mRNA level, 48 h; actives raise or lower the signal. The method in brief: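 HepaRG, 48 h exposure, 8-pt half-log dilutions (top 100 uM), 0.5% DMSO. Readout: ACLY mRNA, TaqMan qRT-PCR, housekeeping-normalized (ACTB/GAPDH/POLR2A). Bidirectional curve fit vs DMSO.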

Read-out in assay [12]: Peroxisomal acyl-coenzyme A oxidase 1 (ACOX1) gene, ACOX1 (gene 51)
Kind of assay: LTEA_HepaRG_ACOX1: Life Technologies and Expression Analysis (LTEA) Assay for Peroxisomal acyl-coenzyme A oxidase 1 (ACOX1) gene using HepaRG (AID 2283467). The following applies: mRNA level, 48 h; actives raise or lower the signal. The gist of the method: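 Measured by qRT-PCR against three housekeeping genes: ACOX1 transcript change in human HepaRG cells after 48 h dosing. Concentrations ran up to 100 uM in half-log steps. Curves were fitted bidirectionally relative to 0.5% DMSO.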

Read-out in assay [13]: Alkaline Phosphatase, Placental (ALPP) gene, ALPP (gene 250)
Description: LTEA_HepaRG_ALPP: Life Technologies and Expression Analysis (LTEA) Assay for Alkaline Phosphatase, Placental (ALPP) gene using HepaRG (AID 2283468). The following applies: mRNA level, 48 h; actives raise or lower the signal. The gist of the method: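 HepaRG cells plated 48 h, then exposed in duplicate for 48 h in serum-free induction medium to 8-point half-log series from 100 uM in 0.5% DMSO. ALPP mRNA by TaqMan qRT-PCR, normalized to ACTB/GAPDH/POLR2A; bidirectional fit versus DMSO.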

Read-out in assay [14]: Bcl-2 (BAD) gene, BAD (gene 572)
Kind of assay: LTEA_HepaRG_BAD: Life Technologies and Expression Analysis (LTEA) Assay for Bcl-2 (BAD) gene using HepaRG (AID 2283469). Particulars: mRNA level, 48 h; actives raise or lower the signal. The method in brief: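 BAD transcript change, measured by qRT-PCR against three housekeeping genes and fitted in both directions relative to 0.5% DMSO, after 48 h chemical treatment of human HepaRG liver cells at concentrations up to 100 uM.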

Read-out in assay [15]: Bcl-2 (BAX) gene, BAX (gene 581)
Description: LTEA_HepaRG_BAX: Life Technologies and Expression Analysis (LTEA) Assay for Bcl-2 (BAX) gene using HepaRG (AID 2283470). The following applies: mRNA level, 48 h; actives raise or lower the signal. The gist of the method: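 HepaRG (human liver), 48 h exposure, duplicate wells. 8-pt curve, half-log from 100 uM, 0.5% DMSO. BAX transcript by TaqMan qRT-PCR; ACTB/GAPDH/POLR2A normalization; gain or loss vs DMSO baseline.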

Read-out in assay [16]: adenosine kinase (ADK) gene, ADK (gene 132)
Description: LTEA_HepaRG_ADK: Life Technologies and Expression Analysis (LTEA) Assay for adenosine kinase (ADK) gene using HepaRG (AID 2283471). The following applies: mRNA level, 48 h; actives raise or lower the signal. The gist of the method: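 ADK expression quantified by qRT-PCR, normalised to three housekeeping genes, after 48 h exposure of HepaRG cells to eight concentrations (top 100 uM, half-log steps, duplicate, 0.5% DMSO). Up- or down-regulation fitted relative to vehicle.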

Read-out in assay [17]: Alpha-fetoprotein (AFP) gene, AFP (gene 174)
Description: LTEA_HepaRG_AFP: Life Technologies and Expression Analysis (LTEA) Assay for Alpha-fetoprotein (AFP) gene using HepaRG (AID 2283472). The following applies: mRNA level, 48 h; actives raise or lower the signal. The method in brief:
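HepaRG, single lot; 48 h post-plating -> serum-free induction medium; cpd 8-pt, 100 uM top, half-log, 0.5% DMSO, duplicate, 48 h. RNA -> qRT-PCR AFP, norm ACTB/GAPDH/POLR2A. Bidirectional fit vs DMSO.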

Read-out in assay [18]: ABC Transporter (ABCB1), ABCB1 (gene 5243)
Kind of assay: LTEA_HepaRG_ABCB1: Life Technologies and Expression Analysis (LTEA) Assay for ABC Transporter (ABCB1) using HepaRG (AID 2283460). The following applies: mRNA level, 48 h; actives raise or lower the signal. The gist of the method: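 Expression of ABCB1 was quantified by qRT-PCR against three housekeeping genes after human HepaRG cultures received test chemicals for 48 hours. Concentrations spanned eight half-log steps topping at 100 uM in 0.5% DMSO; gain or loss of signal was fitted relative to vehicle.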

Read-out in assay [19]: growth arrest and DNA damage 45 (GADD45B), GADD45B (gene 4616)
Kind of assay: LTEA_HepaRG_GADD45B: Life Technologies and Expression Analysis (LTEA) Assay for growth arrest and DNA damage 45 (GADD45B) using HepaRG (AID 2283461). The following applies: mRNA level, 48 h; actives raise or lower the signal. The gist of the method:
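Differentiated human HepaRG cells in serum-free induction medium exposed 48 h in duplicate to eight concentrations, top 100 uM, half-log steps, 0.5% DMSO. GADD45B mRNA by TaqMan qRT-PCR, normalized to ACTB, GAPDH, POLR2A; bidirectional fit versus DMSO.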

Read-out in assay [20]: flavin-containing dimethylaniline monooxygenases 3 (FMO3), FMO3 (gene 2328)
Kind of assay: LTEA_HepaRG_FMO3: Life Technologies and Expression Analysis (LTEA) Assay for flavin-containing dimethylaniline monooxygenases 3 (FMO3) using HepaRG (AID 2283453). The following applies: mRNA level, 48 h; actives raise or lower the signal. The method in brief:
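Differentiated HepaRG cells in serum-free induction medium, exposed 48 h in duplicate to 8 half-log concentrations up to 100 uM in 0.5% DMSO. FMO3 mRNA by qRT-PCR, normalized to ACTB, GAPDH, POLR2A; bidirectional fit vs DMSO.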

Active and inactive are the calls of the source. Rule for the calls: active = hit-call score of the fitted dose curve at least 0.9, where 1 is the maximum; inactive = score below 0.9.

Sequence of Broad substrate specificity ATP-binding cassette transporter ABCG2 (Homo sapiens) (Q9UNQ0 whole entry, looked up): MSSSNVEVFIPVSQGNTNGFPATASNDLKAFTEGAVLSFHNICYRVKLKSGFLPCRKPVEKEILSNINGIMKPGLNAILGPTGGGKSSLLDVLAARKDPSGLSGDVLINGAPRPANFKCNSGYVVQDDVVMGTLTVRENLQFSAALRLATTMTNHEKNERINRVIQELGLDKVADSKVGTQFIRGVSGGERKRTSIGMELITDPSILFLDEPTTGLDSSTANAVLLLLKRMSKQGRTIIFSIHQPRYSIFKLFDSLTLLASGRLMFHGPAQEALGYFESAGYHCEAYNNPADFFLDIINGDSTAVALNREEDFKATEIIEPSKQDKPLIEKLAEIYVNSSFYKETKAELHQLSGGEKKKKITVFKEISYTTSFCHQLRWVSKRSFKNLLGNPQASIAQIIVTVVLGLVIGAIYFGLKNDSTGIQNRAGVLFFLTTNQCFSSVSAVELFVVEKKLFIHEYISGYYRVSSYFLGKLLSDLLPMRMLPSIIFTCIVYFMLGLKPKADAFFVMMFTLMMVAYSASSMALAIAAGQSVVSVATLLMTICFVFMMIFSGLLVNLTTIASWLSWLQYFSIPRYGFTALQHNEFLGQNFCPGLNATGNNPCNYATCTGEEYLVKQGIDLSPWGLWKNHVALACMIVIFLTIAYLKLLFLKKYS

The term AC50 denotes the midpoint of the concentration-response curve, whichever way the signal moves. Turning to `CNC(=O)Oc1cccc2c1OC(C)(C)C2`, the AC50 in [1] is 50 µM (active); in [5], 0.0409 µM (active); in [8], 28.4 µM (active); in [17] it was 9.92 µM (active). For the same molecule, the outcome in assay [2], in assay [3], in assay [4], in assay [6], in assay [7] and in assay [9] was inactive. Moreover, the outcome in [10], in assay [11], in assay [12], in [13], in [14] and in assay [15] was inactive. Besides, in [16], the result was inactive.
For `c1ccc(NNc2ccccc2)cc1`, the half-maximal activity concentration (AC50) in [1] is 31.6 µM (active); in assay [19] it was 50 µM (active). In addition, the outcome in [2], in [3], in [5], in assay [6], in assay [18] and in [7] was inactive. Further, the result in assay [8], in assay [9], in assay [10], in [11], in assay [12] and in [13] was inactive. In addition, the result in [14], in assay [16] and in assay [17] was inactive.
In the case of `Clc1ccc(C(c2ccc(Cl)cc2)C(Cl)(Cl)Cl)cc1`, the AC50 in assay [20] was 88.4 µM (active); in assay [1], 9.54 µM (active); in assay [9] it was 4.19 µM (active); in assay [10], 0.788 µM (active); in assay [17] it was 50 µM (active). Moreover, the molecule was classed as inactive in assay [2], in [3], in assay [5], in [6], in assay [7] and in [8]. Moreover, the molecule was called inactive in assay [11], in assay [12], in assay [13], in [14] and in assay [16].
For `c1ccc(C2CO2)cc1` (stereo unspecified), the outcome in assay [20], in assay [1], in assay [2], in assay [3], in assay [5] and in [6] was inactive. The outcome in assay [7], in assay [8], in assay [9], in assay [10], in assay [11] and in assay [12] was inactive. Also, the outcome in assay [13], in assay [14], in [15] and in assay [17] was inactive.
